# Bioassay records as filed in PubChem.
# Shown is part of a subset that was picked to be rich in hits.
# mcGAS MS inh – blocks mouse cGAS cGAMP production | recombinant mouse cGAS, cGAMP by RapidFire MS | 130,000 tested, 0.18% active | AID 1259397 | inhibition, % at 12.5 µM;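 active = inhibition of cGAS enzyme activity at or above 60%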;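 note: enzyme stimulated by 45 bp dsDNA with ATP and GTP substrates; cGAMP share of summed cGAMP plus half ATP and half GTP signals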
# Target sequence (Q8C6L5 whole entry, looked up): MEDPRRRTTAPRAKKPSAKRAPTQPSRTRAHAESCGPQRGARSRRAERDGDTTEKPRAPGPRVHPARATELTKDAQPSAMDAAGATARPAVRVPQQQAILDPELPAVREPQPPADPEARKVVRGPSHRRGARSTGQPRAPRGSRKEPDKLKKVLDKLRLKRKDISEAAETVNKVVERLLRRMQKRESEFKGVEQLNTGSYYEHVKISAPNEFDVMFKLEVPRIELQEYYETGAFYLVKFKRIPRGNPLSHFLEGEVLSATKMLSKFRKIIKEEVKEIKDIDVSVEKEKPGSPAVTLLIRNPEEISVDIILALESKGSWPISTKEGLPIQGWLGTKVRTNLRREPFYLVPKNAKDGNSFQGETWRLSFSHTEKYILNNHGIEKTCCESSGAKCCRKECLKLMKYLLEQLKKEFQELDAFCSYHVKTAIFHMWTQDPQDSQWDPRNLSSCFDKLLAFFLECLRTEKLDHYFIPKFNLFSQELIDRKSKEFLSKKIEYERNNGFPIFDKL
# Hits are given with their value; - = inactive; ! = not confirmed by another sample.
SMILES,mcGAS MS inh
C=C(N/N=C1/NC(=O)CS1)c1ccccc1,-
O=S(=O)(O)c1cc(N=C=S)ccc1/C=C/c1ccc(N=C=S)cc1S(=O)(=O)O,98
Clc1ccc2c(-n3ccnc3)ccnc2c1,66.6
CS(=O)(=O)c1ncc2c(n1)c(=O)c(C#N)c1[nH]c3ccccc3c(=O)n12,67.4
COc1cc(C=C2SC(=S)NC2=O)cc(OC)c1OC,-
O=C1/C(=C/c2cccnc2)COc2c(F)cccc21,72.7
O=C1OC(c2ccccc2)=NC1=Cc1ccc(Cl)s1,-
CN1CCN(C2CCN(C(=O)c3ccccc3)CC2)CC1C(=O)O (stereo unspecified),-
Cc1cc(-c2nnc3sc(-c4ccc5ccccc5n4)nn23)n[nH]1,-
O=c1c(O)c(-c2cc(O)c(O)c(O)c2)oc2cc(O)cc(O)c12,94.0
Cc1noc(C)c1CCC(=O)NC1CCCCC1,-
c1ccc(Cc2nc(-c3cn4ccsc4n3)n[nH]2)cc1,-
COc1ccc(-c2ccc(/C=C3\SC(=S)NC3=O)o2)c([N+](=O)[O-])c1,64.9
Cc1ccc(-c2nnc(CN(C)CCC(O)c3ccccc3)o2)cc1 (stereo unspecified),-
COc1ccc(Cl)cc1CN1C(=O)CON=C1c1ccc(C)cc1,63
c1cc(N2CCN(c3nccn4ccnc34)CC2)ccn1,-
O=C(Cn1c2ccccc2c(=O)c2ccccc21)Nc1ccccn1,-
CCCn1cc(NC(=O)c2cc(-c3ccccc3)on2)cn1,72
c1cc2nnnn2nc1NCC1(N2CCOCC2)CCSC1 (stereo unspecified),-
Cc1nc2sccn2c1CNC1CCN(CC2CCCC2)CC1,-
O=C(NC(=S)NC1CCCCCCC1)c1ccco1,-
COc1cc(NCc2cc(-c3ccccn3)no2)ncn1,-
CC(C)Oc1ccccc1C1Nc2ccccc2N=C2CC(c3ccc(Cl)cc3)CC(=O)C21 (stereo unspecified),-
NC(Cc1ccc(F)cc1)c1csc(Nc2ccc(C(F)(F)F)cn2)n1 (stereo unspecified),67.1
Cc1csc(CNS(=O)(=O)c2cc(F)cc(F)c2)n1,-
SMILES,mcGAS MS inh
CCCCCN1CCN(c2nc3c(c(=O)[nH]c(=O)n3C)n2Cc2ccc(F)cc2)CC1,-
O=C(O)C12CC3CC(CC(C3)C1)C2,-
Cc1cc(C)c(NC(=O)CSC2=C(C#N)C(c3ccc(F)cc3)CC(=O)N2)c(C)c1 (stereo unspecified),-
Cn1c(N)c(C(=O)CSc2nnc3c(n2)[nH]c2ccccc23)c(=O)n(C)c1=O,-
COc1ccc(S(=O)C(C)c2ncc(C(C)(C)C)o2)cc1OC (stereo unspecified),67.5
O=c1c(O)c(-c2ccccc2)oc2cc(O)ccc12,-
CCOC(=O)Oc1cc2oc(=O)sc2cc1Br,74.3
COc1cc(C=C2SC(=S)NC2=O)cc(OC)c1,-
Cc1cc(CNC(=O)c2ccccc2C2CCNC2)ccc1F (stereo unspecified),-
NC(=O)c1nc(-c2cc(Br)ccc2O)nc2c1[nH]c(=O)n2-c1ccc(Cl)cc1,-
COC(=O)c1cc(NC(=O)C2=NCC(=O)N(c3ccccc3)N2)ccc1F,-
Cn1nc(C(=O)NCC(C)(C)N2CCCCC2)c2ccccc2c1=O,-
CC(C)c1n[nH]c2c1CNCC2,-
CSC1=NCCCN1,-
O=C(Nc1ccc(SC(F)F)cc1)c1ccc(-n2cncn2)cc1,-
O=C(Cc1ccccc1F)N1CCN(S(=O)(=O)c2ccc3c(c2)OCCO3)CC1,-
O=C(c1csc(Nc2ccc(OC(F)F)cc2)n1)N1CCCC1,-
NC(=O)c1c(NC(=O)CSCC(=O)O)sc2c1CCCC2,-
CN(C)CCC1CN(C(=O)CCc2cccs2)CCO1 (stereo unspecified),-
Cc1cccc(N=Cc2nc(-c3cccc4ccccc34)oc2O)c1,88
Cc1cc(=O)oc2c(-c3cc(-c4cccs4)nc(N)n3)c(O)ccc12,-
Nc1ccc(O)c(C(=O)O)c1,-
Cc1ccc(Sc2ccc(NC(=O)C3=COCCO3)cc2)cc1C,-
Cc1nccc(CNC(=O)NC(C)CCc2cccn2C)n1 (stereo unspecified),-
O=C1/C(=C\c2cccnc2)CSc2ccc(Br)cc21,-
SMILES,mcGAS MS inh
COc1cccc2cc(CNC(C)c3ccc(F)c(F)c3)oc12 (stereo unspecified),67
COCCS(=O)(=O)N(Cc1ccco1)c1ccc(F)cc1F,-
N#Cc1c(SCc2ccccc2)n[nH]c1-c1cccs1,-
O=C(Cn1ncc(Cl)c(Cl)c1=O)N1N=C(c2ccco2)CC1c1cccs1 (stereo unspecified),-
Cc1ccc(S(=O)(=O)c2nnc(-c3ccccc3)s2)cc1,-
Cc1ccc(-c2nc(C=Nc3cccc(C)c3)c(O)o2)cc1,-
O=C(NCCCn1nnc2ccccc21)c1cn(C2CCCCC2)nn1,-
CC1CN(CC2CCCN2C(=O)c2csc3cncn23)CC(C)O1 (stereo unspecified),-
COc1ccc2c(c1)C(OC(C)=O)C(C)(C)C(c1ccc(F)cc1)N2 (stereo unspecified),-
COc1ccc2[nH]c(=O)c(CN3CCC(N4CCCC(O)C4)CC3)cc2c1 (stereo unspecified),-
CCCN1CCC(=NNc2ccc(C)c(Cl)c2)CC1,-
NC(=O)C1CCCN(C(=O)c2ccc3ccccc3c2)C1 (stereo unspecified),-
CC(C)(C)n1nc2c(c1NC(=O)C1CCCC1)CS(=O)(=O)C2,-
CN(C)S(=O)(=O)c1cccc(Cn2c(=O)c(C#N)c3n(c2=O)CCC3)c1,-
CC(=O)Nc1nc2nc(C)c(C)c(=O)n2[nH]1,-
Cc1ccc(N2CCCS2(=O)=O)cc1NC(=O)c1c(C)nc2ccccn12,-
Cc1ncsc1CCC(=O)NCc1cn[nH]c1-c1ccc(F)cc1,-
COC(=O)c1cc2c(=O)n(-c3ccc(C(C)C)cc3)ccc2nc1C,-
O=C(CCc1nnc(Cc2ccc3c(c2)OCO3)o1)N1CCc2ccccc2C1,-
O=C(Nc1nnc(C2CC2)s1)c1cn(-c2ccc(Br)cc2)nn1,-
CCOCCOC(=O)C1=C(C)N(C)C(=O)NC1c1cccc([N+](=O)[O-])c1 (stereo unspecified),-
O=C(O)C12CCCC(Br)(CCC1)C2,-
O=C(CCc1ncc(-c2ccc(F)cc2)o1)N1CCN(c2ccccc2)CC1,-
CC(C)c1nc2oc3ccccc3c(=O)c2c(=O)n1-c1ccccc1,-
C=CCN=Cc1c(C(F)(F)F)[nH]n(-c2nc3ccccc3s2)c1=O,-
SMILES,mcGAS MS inh
COC(=O)C(=Cc1cc(C)n(CC(F)(F)F)c1C)C(C)=O,-
COc1ccc(C2c3c(n[nH]c3-c3ccccc3)OC(=N)C2C#N)c(OC)c1 (stereo unspecified),-
COc1ccc(NC(=O)C2(C)CCN2Cc2ccc(-c3ccccn3)cc2)cc1OC (stereo unspecified),-
CSC(N)=NC(c1ccc(F)cc1)c1ccc(F)cc1,-
COc1ccc(CNc2ncn[nH]2)cc1OC,-
O=C1C=C(O)c2ccccc2C1=O,-
COc1ccc(CC(=O)Nc2ccc3nc(N(C)C)ccc3c2)cc1F,-
O=C(NC1CCCN(C(=O)C2CC2)C1)c1ccc(Cl)cn1 (stereo unspecified),-
CCc1cc(=O)[nH]c2n[nH]c(=S)n12,-
O=C(CCl)Nc1nc(-c2c[nH]c3ccccc23)cs1,71.8
CCOC(=O)c1[nH]nc(-c2ccc(C)cc2)c1C,-
CC1(C)Cc2c(cnn2-c2ccc([N+](=O)[O-])cc2)-c2[nH]c3ccccc3c21,76
Cc1[nH]n(-c2nc3ccccc3[nH]2)c(=O)c1C,-
Cc1ccccc1N=Cc1c(C(F)(F)F)[nH]n(-c2nc3ccccc3s2)c1=O,69
